hcDAF-12 act = activators of H. contortus DAF-12 nuclear receptor. 370,000 tested, 1.4% active. activation, % at 6.8 µM. AID 652067. HEK293 hcDAF-12 lit1-tk-luc reporter, luminescence; 0% DMSO, 100% Δ7-dafachronic acid;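 active means activation above the mean of all tested compounds plus 3 SD, cut at about 5.5% in these data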
DAX1 inh-1 = blocks DAX1 repression of SF-1 activated StAR promoter; inhibition, % at 6.8 µM; 370,000 tested, 1.1% active; HEK293T StAR-luciferase reporter, SF-1/DAX-1 repression relief;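 active means inhibition above the mean over all tested compounds plus 3 SD, cut at about 3.6% in these data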;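 further: higher inhibition means more luminescence from relief of DAX-1 repression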
DAX1 inh-2 = NR0B1 (DAX1) inhibition; AID 504766; HEK293 Gal4-DAX1 luciferase reporter, luminescence; inhibition, % at 6.75 µM; 340,000 tested, 0.99% active;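 active means inhibition above the mean over all tested compounds plus 3 SD, cut at about 4.2% in these data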;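 further: inhibition shows as a rise in luminescence from relieved DAX1 repression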
Target sequence (P51843 207-470 limits assumed): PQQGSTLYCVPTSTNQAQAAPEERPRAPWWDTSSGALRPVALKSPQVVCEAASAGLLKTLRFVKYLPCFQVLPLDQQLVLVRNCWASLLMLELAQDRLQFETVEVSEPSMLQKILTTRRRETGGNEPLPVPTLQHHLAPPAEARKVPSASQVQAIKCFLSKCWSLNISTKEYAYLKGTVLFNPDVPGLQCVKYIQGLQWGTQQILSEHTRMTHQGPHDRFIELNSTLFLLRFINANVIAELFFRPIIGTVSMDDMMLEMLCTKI
Wee1 degr inh = inhibitors of human Wee1 degradation; AID 1321; reporter increase, % at 5 µM; P30291; 220,000 tested, 1.2% active; HeLa Luc-Wee1K328M stability, luciferase luminescence; 100% = proteasome inhibitor MG132 effect;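 active means activation above the mean of all tested compounds plus 3 SD, set per screening run, cut at about 8.8% in these data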;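 further: cells exposed to compound for 20 h before luminescence read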
hgDAF12 agonist = hgDAF-12 agonism, primary luciferase screen; HEK293 GAL4-hgDAF12 UAS-luciferase reporter, agonist luminescence; normalized to butyrate control; activation, % at 6.8 µM; 370,000 tested, 1.8% active;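 active means activation above a cutoff set at the mean of all screened compounds plus 3 SD, cut at about 10% in these data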
ssDAF-12 act = S. stercoralis DAF-12 activation, primary screen; 370,000 tested, 1% active; HEK293 ssDAF-12/GRIP1 lit1-tk-luc reporter, luminescence; % of 3 µM dafachronic acid response; activation, % at 6.8 µM; AID 652126;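 active means activation above the mean over all tested compounds plus 3 SD, cut at about 0.9% in these data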
DAX1 inh confirm = NR0B1 (human) inhibition, confirmation | 2,400 tested, 87% active | shares compounds with DAX1 inh-1 | inhibition, % at 6.8 µM | HEK293T StAR-promoter luciferase reporter, SF-1/DAX-1 repression;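 active means inhibition above the average of every tested compound plus 3 SD, cut at about 3.8% in these data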;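 further: active compounds raise luminescence by relieving repression of the StAR reporter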
SF1 mutant ctr = nonselective inhibitor or artifact in SF-1 mutant DAX1 counter-screen; inhibition, % at 6.8 µM; 2,400 tested, 78% active; HEK293 StAR-luciferase, SF-1 AF2 mutant, luminescence; shares compounds with DAX1 inh-1; AID 652136;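 active means inhibition above the mean of all tested compounds plus 3 SD, cut at about 3% in these data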
A number is an active result; i = inactive; nt = not tested or not shown. Only some compounds are listed: those with a hit (about 4.6% of all), similar ones and a draw of the others.

SMILES	hcDAF-12 act	DAX1 inh-1	DAX1 inh-2	Wee1 degr inh	hgDAF12 agonist	ssDAF-12 act	DAX1 inh confirm	SF1 mutant ctr
Cc1ccc(C)c(NC(=O)COC(=O)c2nc(Cl)ccc2Cl)c1	i	i	i	nt	i	i	nt	nt
Cc1ccc2nc(-c3ccc(F)cc3)c(Cc3cccc(F)c3)n2c1	i	4.8	nt	nt	11	i	4.1	4.6
CC(c1nnc(SCC(=O)c2c(N)n(C3CC3)c(=O)[nH]c2=O)n1-c1ccc(F)cc1)N(C)C (configuration not stated)	i	i	i	nt	i	i	nt	nt
O=C(c1cccnc1)N(Cc1ccccc1)C(c1ccccc1)c1nc2ccccc2[nH]1 (configuration not stated)	i	i	nt	nt	i	i	nt	nt
CC(C)C[C@@H](CN1CCC[C@@H]1CN1C(=S)NC[C@@H]1Cc1ccccc1)N1C[C@H](Cc2ccc(O)cc2)N(CC2CCCCCC2)C1=S	i	5.0	nt	nt	i	i	i	i
O=C(Nc1ccc(N2CCOCC2)c(F)c1)c1cccs1	i	10	i	nt	i	i	11	7.4
Cc1ccc(S(=O)(=O)N(C)CC(=O)Nc2cc(C)ccn2)cc1	i	4.6	i	nt	10	i	6.8	5.2
O=C(c1ccccc1)c1cc(F)c(N2CCOCC2)cc1Cl	i	i	i	i	i	i	nt	nt
COc1ccc(NC(=O)c2noc3c2CCC3)cc1	i	4.9	i	i	13	i	13	6.0
Cc1cc(C)nc(SCc2csc(-c3ccccc3)n2)n1	i	5.2	i	i	11.4	i	12.5	6.3
CCOC(=O)c1csc(NC(=O)C2CCCN(S(=O)(=O)c3ccccc3)C2)n1 (configuration not stated)	i	i	nt	nt	i	i	nt	nt
COc1ccc(NC(=O)NC2CCCCCCC2)cc1	5.8	12	i	nt	13	0.9	10	5.8
COc1cccc(NC(=O)NC2CCCCCCC2)c1	i	4.8	i	nt	i	i	5.4	4.3
CCOC(=O)NC1CCc2cc(OC)c(OC)c(OC)c2-c2ccc(SC)c(=O)cc21 (configuration not stated)	i	5.0	i	nt	i	i	13	i
COc1ccc(C2CC(c3cccc(C)c3)n3ncnc3N2)cc1 (configuration not stated)	i	i	i	i	i	i	nt	nt
CCNC(=O)C1(C)CCCN1Cc1c(F)cccc1F (configuration not stated)	i	i	nt	nt	i	i	nt	nt
CCCNC(=O)c1noc2c1CCc1ccccc1-2	i	4.5	i	i	i	i	i	3.0
O=C(N/N=C/c1c[nH]c2ccccc12)c1ccncc1	i	i	i	i	i	i	nt	nt
Oc1ccc(C=NN=Cc2ccco2)c(O)c1	i	4.6	5.5	nt	i	i	7.2	4.8
CC(C)(C)c1ccc(CC(=O)N2CCC2(C)C(=O)NCc2cccc3ccccc23)cc1 (configuration not stated)	i	i	nt	nt	i	i	nt	nt
CN1CCN(C2CN(Cc3cn(Cc4ccc(C(F)(F)F)cc4)nn3)S(=O)(=O)C2)CC1 (configuration not stated)	i	i	nt	nt	i	i	nt	nt
CCOC(=O)[C@]12CCCCC/C=C\1N(Cc1ccc(OC)cc1)C(=O)[C@H]2CC(=O)NCCCOC	i	5.2	nt	nt	i	i	i	i
Cc1ccccc1P(=O)(c1ccccc1)c1ccccc1C	i	i	i	nt	i	i	nt	nt
Cc1ccccc1C(=O)Nc1cccc(NC(=O)c2ccccc2[N+](=O)[O-])c1	i	i	i	nt	i	i	nt	nt
O=C(NCCS(=O)(=O)NCc1ccccc1Cl)c1ccc2c(c1)OCO2	i	i	i	nt	i	i	nt	nt
SMILES	hcDAF-12 act	DAX1 inh-1	DAX1 inh-2	Wee1 degr inh	hgDAF12 agonist	ssDAF-12 act	DAX1 inh confirm	SF1 mutant ctr
COc1ccc(C(=O)c2[nH]c(N)c(C(=O)NCCc3c[nH]c4ccccc34)c2-c2ccccc2Br)cc1	i	i	nt	nt	i	i	nt	nt
C=CCNC(=O)c1cnn(-c2ccccc2)c1-c1ccccc1	i	i	i	nt	i	i	nt	nt
CCc1ccccc1NC(=O)NC1CCCCC1	i	i	i	i	i	i	nt	nt
O=C(Nc1ccc(F)cc1)Nc1ccc2c(c1)CCC2	i	5.2	i	nt	i	i	4.2	3.1
CC(=O)c1cc(F)ccc1OCC(=O)Nc1ccc2c(c1)OCO2	i	10.8	i	nt	10.7	1.0	12.0	6.3
CCN1C[C@@H]2[C@@H]3C(=O)N(C)C(=O)[C@@H]3[C@](Cc3ccccc3)(C1=O)N2C(=O)c1ccc(C(C)(C)C)cc1	i	i	i	nt	i	i	nt	nt
Cc1ccccc1NC(=O)Nc1ccc2c(c1)CCC2	i	5.0	i	nt	i	i	10.6	5.5
COc1ccccc1NC(=O)Nc1ccc2c(c1)CCC2	i	8.1	i	nt	i	i	6.3	4.9
CC(C)(C)n1cnc2cc(NC(=O)c3cccs3)ccc21	i	5.6	i	i	i	i	8.6	5.9
Cc1ccc(OCC(=O)Nc2ccc3c(c2)OCO3)c(C)c1	i	6.5	i	i	13.0	i	7.2	5.7
Cc1ccc(S(=O)(=O)n2nccc2-c2c(-c3ccccc3)noc2C)cc1	i	i	nt	i	i	i	nt	nt
COc1cccc(NC(=O)C2CCCN2C(=O)Nc2cccc3c2OCO3)c1 (configuration not stated)	i	i	nt	nt	i	i	nt	nt
COc1cccc(NC(=O)Nc2cccnc2)c1	i	i	i	i	i	i	nt	nt
Fc1cccc(-c2cc3nc4c(c(N5CCOCC5)n3n2)CCCC4)c1	i	i	i	i	i	i	nt	nt
COc1cc2c(O)c3c(c(-c4ccc5c(c4)OCO5)c2cc1OC)C(=O)OC3	i	6.6	i	i	i	i	14.8	i
Cc1ccc(NC(=O)Nc2ccc3c(c2)CCC3)cc1	i	5.5	i	nt	i	i	5.3	4.6
CN[C@H]1CCc2cc(OC)c(OC)c(OC)c2-c2ccc(OC)c(=O)cc21	i	6.8	i	nt	i	i	19	i
O=c1c2c(ncn2C2CCCC2)n(Cc2ccccc2)c(=O)n1CCOc1ccc(Br)cc1	i	i	i	i	i	i	nt	nt
CCSc1nnc(NC(=O)CCN2C(=O)C3CCCCC3C2=O)s1 (configuration not stated)	i	4.8	i	nt	i	i	i	i
O=C(Cn1c(=O)c2cccn2c2cccnc21)NCCCN1CCN(c2ccccc2)CC1	i	nt	nt	nt	i	i	nt	nt
COc1ccccc1NC(=O)Nc1ccc2c(c1)nc(C)n2C	i	6.0	i	i	13.1	i	17.5	9.7

Screening data: PubChem BioAssay, The Scripps Research Institute Molecular Screening Center
